Compounds with a hit are over-represented: about 21% of the library has one in this group of screens.
RORg inh: qHTS for inhibitors of ROR gamma transcriptional activity; Potency, µM (top dose mostly 53.6 µM), for the others: top-dose activity change, negative = inhibition, usual class: inhibitors; Drosophila S2 Gal4-RORgamma UAS-luciferase reporter, 20 h; actives 5.4% (n = 310,000); Nuclear receptor ROR-gamma (Mus musculus), P51450; note: potency is the fitted concentration of half-maximal effect; nearly all actives have a fitted effect of over 60% in size
Target sequence (P51450 whole entry, looked up, the tested form may be a part): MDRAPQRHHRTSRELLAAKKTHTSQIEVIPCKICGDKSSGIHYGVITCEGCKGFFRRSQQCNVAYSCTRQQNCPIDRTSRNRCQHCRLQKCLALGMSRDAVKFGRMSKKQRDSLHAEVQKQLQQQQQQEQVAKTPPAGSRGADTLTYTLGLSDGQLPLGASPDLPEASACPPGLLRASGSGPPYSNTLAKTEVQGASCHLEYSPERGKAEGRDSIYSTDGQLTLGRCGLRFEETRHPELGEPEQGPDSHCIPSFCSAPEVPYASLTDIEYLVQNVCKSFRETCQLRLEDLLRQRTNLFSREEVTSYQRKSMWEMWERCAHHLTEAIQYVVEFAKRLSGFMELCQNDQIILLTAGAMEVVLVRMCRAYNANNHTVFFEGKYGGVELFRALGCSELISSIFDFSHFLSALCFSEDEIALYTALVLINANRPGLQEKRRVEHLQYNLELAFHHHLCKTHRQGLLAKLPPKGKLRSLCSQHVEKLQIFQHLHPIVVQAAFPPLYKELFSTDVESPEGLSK
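Drosophila S2 cells stably expressing Gal4-DBD/mouse RORγ fusion under metallothionein promoter plus UAS-luciferase; compound 1 h, then 700 uM CuSO4 induction for 20 h at ambient temperature; inhibition read as reduced luminescence.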
ELG1 DNA repair: qHTS screen for small molecules that inhibit ELG1-dependent DNA repair in human embryonic kidney (HEK293T) cells expressing luciferase-tagged ELG1. HEK293T ELG1-luciferase reporter, luminescence, 16 h; DNA damage induced by 5-fluorouridine. Potency, µM (highest dose often 46.1 µM), without a hit: at the highest dose activity change, negative = inhibition, actives largely listed as inhibitors. actives 2.3% (n = 330,000). AID 504467, 2011; note: potency is the fitted concentration of half-maximal effect; nearly all actives have a fitted effect of over 55% in size
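DMSO vehicle served as the neutral condition. Each well held 2,000 cells given 5-fluorouridine plus compound; after 16 hr at 37 °C/5% CO2, ONE-Glo was added and luciferase measured 30 min later.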
DT40 TDP1 no CPT: qHTS for Inhibitors of human tyrosyl-DNA phosphodiesterase 1 (TDP1): qHTS in cells in absence of CPT; DT40 Tdp1-/- hTDP1 cells, no CPT, ATP luminescence, 48 h; Potency, µM (titrated, usually from 46.2 µM), without a hit: at the highest dose activity change, negative = growth inhibition, most hits filed as inhibitors; actives 15% (n = 420,000); AID 686978, 2013; note: potency is the fitted concentration of half-maximal effect; nearly all actives have a fitted effect of over 55% in size
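Chicken DT40 Tdp1-/- cells stably complemented with human TDP1 were seeded at 400 cells/well with DMSO in place of 20 nM camptothecin. After compound pinning, cells grew at least 48 hr at 37 °C; viability read by CellTiter-Glo luminescence.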
Gal4-VP16 FLuc: VP16 counterscreen qHTS for inhibitors of ROR gamma transcriptional activity; actives 3.5% (n = 310,000); Potency, µM (titrated, usually from 53.6 µM), without a hit: at the highest dose activity, negative = inhibition, hits mostly inhibitors; Drosophila S2 Gal4-VP16 UAS-luciferase, luminescence, 20 h;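 note: Gal4-VP16 expression switched on by copper sulfate through the metallothionein promoter; potency is the fitted concentration of half-maximal effect; nearly all actives have a fitted effect of over 50% in size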
IL-1B inflam inh: qHTS for Inhibitors of Inflammasome Signaling: IL-1-beta AlphaLISA Primary Screen | activity change, % at 57.5 µM | actives 4.7% (n = 360,000) | AID 743279, 2014 | THP-1 LPS/ATP IL-1B secretion, AlphaLISA, 16 h; stronger effect = lower value; in the data active = activity change below about -50%; inconclusive = mostly about -30% to -49%
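Secreted IL-1B measured by AlphaLISA bead assay after 16 h compound exposure of THP-1 cells; compounds (final up to 57.5 uM) added 1 h before LPS (250 ng/mL) and ATP (1.25 mM) stimulation; lower signal means less secretion.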
DT40 TDP1 CPT: qHTS for Inhibitors of human tyrosyl-DNA phosphodiesterase 1 (TDP1): qHTS in cells in presence of CPT; Potency, µM (titrated, usually from 46.2 µM), for inactives: top-dose activity change, negative = growth inhibition, hits mostly inhibitors; chicken DT40 Tdp1-/-;hTDP1 cells + 20 nM CPT, ATP luminescence, 48 h; actives 12% (n = 420,000); note: potency is the fitted concentration of half-maximal effect; nearly all actives have a fitted effect of over 55% in size
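Chicken DT40 Tdp1-/- cells stably complemented with human TDP1 were seeded at 400 cells/well in medium containing 20 nM camptothecin, exposed to pin-transferred compounds, and grown at 37 °C for at least 48 hr. Viability was read as ATP luminescence.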
Active calls of the source: *; [ ] = dose if it differs, or a comment. Unless noted, calls come from the whole dose curve; as a rule, active = well fitted curve in the direction sought with a large enough effect; inconclusive = small, poorly fitted or top-dose-only effect, or another doubt; inactive = no such curve, though single readings can be large; an effect the other way counts as inactive or inconclusive. % is set by controls: 0 for no effect and ±100 for the full control effect.

For C[C@H]1COc2cc(N3CCC[C@H]3CO)ccc2S(=O)(=O)N1 the results were DT40 TDP1 no CPT 0%, IL-1B inflam inh 0 and DT40 TDP1 CPT 5%.
Cn1c(N)c(C(=O)COC(=O)c2cc(C(F)(F)F)nc3ccccc23)c(=O)n(C)c1=O was read as RORg inh inconclusive, ELG1 DNA repair -9% and Gal4-VP16 FLuc 2%.
Screening C/C(=N\NC(=O)c1ccc([N+](=O)[O-])cc1)c1cccc([N+](=O)[O-])c1 returned RORg inh -34%, ELG1 DNA repair 14%, DT40 TDP1 no CPT -22%, Gal4-VP16 FLuc -13%, IL-1B inflam inh -7 and DT40 TDP1 CPT 5%.
Screening CCOC(=O)c1ccc(NC(=O)COc2cccc3c(=O)n(C)ccc23)cc1 returned DT40 TDP1 no CPT 18µM* and DT40 TDP1 CPT 21µM*.
Screening COC(=O)[C@@H]1C[C@H]1[C@@H](NC(=O)c1cnccn1)c1ccccc1 returned RORg inh -2% and Gal4-VP16 FLuc 1%.
`O=C(CNC(=O)c1cccs1)c1ccc(Br)cc1` gave RORg inh -45%, ELG1 DNA repair inconclusive, DT40 TDP1 no CPT -14%, Gal4-VP16 FLuc -10%, IL-1B inflam inh -16 and DT40 TDP1 CPT 7%.
CCOC(=O)c1[nH]c(=S)[nH]c1C was read as DT40 TDP1 no CPT -27%, IL-1B inflam inh 8 and DT40 TDP1 CPT -13%.
For O=C1SC(Nc2ccc(Cl)cc2)C(=O)N1Cc1ccccc1 (stereo unspecified) the results were DT40 TDP1 no CPT inconclusive and DT40 TDP1 CPT -4%.
For S=C(Nc1ccc(Cl)cc1)N1CCCCC1 the results were RORg inh 10µM*, ELG1 DNA repair 30%, DT40 TDP1 no CPT 0%, Gal4-VP16 FLuc inconclusive, IL-1B inflam inh -11 and DT40 TDP1 CPT -12%.
CCOC(=O)c1cc(-c2ccccc2)sc1NC(=O)C(C)N1C(=O)NC(C)(c2ccc(Cl)cc2)C1=O (stereo unspecified) was read as RORg inh 15%, ELG1 DNA repair 26µM*, DT40 TDP1 no CPT -15%, Gal4-VP16 FLuc 10%, IL-1B inflam inh -53* and DT40 TDP1 CPT 1%.
`C[C@@H](C(=O)NC1CCN(Cc2ccccc2)CC1)N1C(=O)N2CCc3c([nH]c4ccccc34)[C@@]2(C)C1=O` gave RORg inh 9%, ELG1 DNA repair -21%, DT40 TDP1 no CPT inconclusive, Gal4-VP16 FLuc 6%, IL-1B inflam inh -18 and DT40 TDP1 CPT 23µM*.
Screening CN(Cc1ccccc1)C(=O)c1ccc(NC(=O)Cc2ccc(NC(=O)C3CCN(C(=O)c4ccccc4)CC3)cc2)cc1 returned DT40 TDP1 no CPT inconclusive, IL-1B inflam inh 8 and DT40 TDP1 CPT inconclusive.
COc1cc(CC(=O)NNC(=O)c2cc(C)oc2C)cc(OC)c1OC was read as RORg inh -1%, ELG1 DNA repair 4%, DT40 TDP1 no CPT 10%, Gal4-VP16 FLuc 0%, IL-1B inflam inh -5 and DT40 TDP1 CPT 12%.
For Cc1c(C(=O)NCc2ccc(F)cc2)sc(=O)n1Cc1ccc(Cl)c(Cl)c1 the results were DT40 TDP1 no CPT inconclusive, IL-1B inflam inh -86* and DT40 TDP1 CPT inconclusive.
For CCC(C)N(C)Cc1cccc(C2(O)CCN(S(=O)(=O)c3ccc(F)c(C)c3)CC2)c1 (stereo unspecified) the results were RORg inh 0%, ELG1 DNA repair 7%, DT40 TDP1 no CPT 18µM*, Gal4-VP16 FLuc -25%, IL-1B inflam inh -23 and DT40 TDP1 CPT 18µM*.

Screening data deposited in PubChem by National Center for Advancing Translational Sciences (NCATS).
